Experiment [1] concerns NIH3T3. Briefly: qHTS assay to identify novel small-molecules to repurpose for Merkel cell carcinoma treatment (AID 1296009). Also: nearly all actives have a fitted effect of over 60% in size. As to activity change, negative = cytotoxicity: % is scaled to controls: 0 for no effect and ±100 for the full control effect. The settings on record: MCC and control cell lines, CellTiter-Glo viability, 72 h. In outline:
(§1)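 Cells were treated for 72 hr at 37 degree celsius with compounds in 8- or 11-point dose response. Viability was read by CellTiter-Glo luminescence, normalized to no-cell (cytotoxicity) and DMSO controls.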
(In general: qHTS replaces the single test concentration by a dilution series.)

In experiment [2] the test system is UISO. The description is as above. The settings on record: MCC and control cell lines, CellTiter-Glo viability, 72 h; series mostly up to 46 µM. In outline:
as §1

In experiment [3] the test system is WaGa. The description is as above. The settings on record: MCC and control cell lines, CellTiter-Glo viability, 72 h; series mostly up to 46 µM. In a few lines:
as §1
On the technique in general: ATP-based viability assays read luminescence as a measure of living cells.

For experiment [4], the system named is C33A. The experiment can be described thus: Primary qHTS to identify gynecologic anti-cancer compounds using libraries of approved drugs and bioactive compounds (AID 1345084). Also: nearly all actives have a fitted effect of over 55% in size. Also: potency is read from the fitted curve at half-maximal effect. As to activity change, negative = cytotoxicity: % is scaled to controls: 0 for no effect and ±100 for the full control effect. The settings on record: Gynecologic cancer cell panel viability, ATPlite luminescence, 48 h; series mostly up to 57.5 µM. In a few lines: (§2)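 Cell viability after 48 h drug treatment, ATPlite luminescence readout; five doses.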

In experiment [5] the test system is CAOV3. The experiment is described as above. The settings on record: Gynecologic cancer cell panel viability, ATPlite luminescence, 48 h; series mostly up to 57.5 µM. In outline: as §2
Experiment [6] has as its system CASKI. The description is as above. As to conditions: Gynecologic cancer cell panel viability, ATPlite luminescence, 48 h; series mostly up to 57.5 µM. In a few lines: as §2
In experiment [7] the test system is Es-2. The description is as above. The settings on record: Gynecologic cancer cell panel viability, ATPlite luminescence, 48 h; series mostly up to 57.5 µM. In a few lines: as §2
For experiment [8], the system named is HeLa. Described as above. As to conditions: Gynecologic cancer cell panel viability, ATPlite luminescence, 48 h; series mostly up to 57.5 µM. In a few lines: as §2
Experiment [9] deals with Hek293T. The experiment is described as above. The settings on record: Gynecologic cancer cell panel viability, ATPlite luminescence, 48 h, control line for the selectivity index; series mostly up to 57.5 µM. In a few lines: as §2
For experiment [10], the system named is JEG-3. Described as above. As to conditions: Gynecologic cancer cell panel viability, ATPlite luminescence, 48 h; series mostly up to 57.5 µM. In outline: as §2
Experiment [11] relates to OV90. The experiment is described as above. As to conditions: Gynecologic cancer cell panel viability, ATPlite luminescence, 48 h; series mostly up to 57.5 µM. In a few lines:
as §2

For experiment [12], the system named is PA-1. The description is as above. As to conditions: Gynecologic cancer cell panel viability, ATPlite luminescence, 48 h; series mostly up to 57.5 µM. In a few lines: as §2
Experiment [13] relates to SKOV3. The description is as above. As to conditions: Gynecologic cancer cell panel viability, ATPlite luminescence, 48 h; series mostly up to 57.5 µM. In a few lines: as §2
The subject of experiment [14] is Tov-21-G. The experiment is described as above. As to conditions: Gynecologic cancer cell panel viability, ATPlite luminescence, 48 h; series mostly up to 57.5 µM. In outline:
as §2

Experiment [15] concerns Tov112D. The description is as above. The settings on record: Gynecologic cancer cell panel viability, ATPlite luminescence, 48 h; series mostly up to 57.5 µM. In a few lines:
as §2

Experiment [16] has as its system astro. The experiment can be described thus: Drug repurposing screens with cells derived from glioblastoma tumor samples (AID 1345199). Also: nearly all actives have a fitted effect of over 40% in size. Also: potency is read from the fitted curve at half-maximal effect. As to activity, negative = cell killing: % is scaled to controls: 0 for no effect and ±100 for the full control effect. The settings on record: viability, ATP luminescence, 48 h; series mostly up to 45.9 µM. In outline:
(§3)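 Four patient lines of CD133+ GBM neurospheres were screened at several concentrations; hits were retested in those lines plus three slower-growing GBM lines, using 48-hour treatment and ATP-based viability.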

Assay in experiment [17]: as above
As to conditions: GBM patient neurospheres viability, ATP luminescence, 48 h. In a few lines: as §3

In experiment [18] the target is Nuclear receptor subfamily 1 group I member 2 (Rattus norvegicus) (UniProt Q9R1A7). The experiment can be described thus: qHTS assay for small molecule activators of the rat pregnane X receptor (rPXR) signaling pathway (AID 651751; call rule not given here; also: 0% is about no effect). The settings on record: rPXR reporter cells, luciferase (One-Glo), 24 h.
Nuclear receptor subfamily 1 group I member 2 (Rattus norvegicus), sequence (Q9R1A7 whole entry, looked up): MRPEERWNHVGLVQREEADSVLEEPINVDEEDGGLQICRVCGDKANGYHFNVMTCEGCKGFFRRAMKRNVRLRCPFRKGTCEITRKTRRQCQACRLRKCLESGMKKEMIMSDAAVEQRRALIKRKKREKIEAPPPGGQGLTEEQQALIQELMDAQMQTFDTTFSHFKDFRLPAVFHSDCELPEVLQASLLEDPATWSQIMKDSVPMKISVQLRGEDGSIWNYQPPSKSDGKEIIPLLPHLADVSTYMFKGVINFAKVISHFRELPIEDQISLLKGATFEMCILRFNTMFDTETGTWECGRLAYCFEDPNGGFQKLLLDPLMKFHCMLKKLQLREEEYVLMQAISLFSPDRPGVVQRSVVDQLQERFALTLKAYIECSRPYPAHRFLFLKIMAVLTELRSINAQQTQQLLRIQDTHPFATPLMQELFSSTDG
Experiment [19] in a line: qHTS assay for small molecule activators of the human pregnane X receptor (PXR) signaling pathway (AID 720659; call rule not given here; also: 0% is about no effect).
[20] abbreviates: at 44.8 µM (top of the series) unless noted.
[21] abbreviates: at 45.9 µM (top of the series), tumour line B.
[22] abbreviates: at 45.9 µM (top of the series), tumour line D.
Setting [23] is: at 46 µM (top of the series), tumour line A.
[24] abbreviates: at 46.1 µM (top of the series), tumour line C.

These results are taken from PubChem BioAssay (NCATS).

Each structure is given as a SMILES string. Where “and” joins values, the source holds several entries; their conditions need not be identical. Equal entries are not always repeated. Values without a mark were called inactive. Results filed as inconclusive are left out. Calls of active or inactive are those of the source. Unless noted, calls follow the shape of the dose curve; as a rule, active = well fitted curve in the direction sought with a large enough effect; inconclusive = small, poorly fitted or top-dose-only effect, or another doubt; inactive = no such curve, though single readings can be large; an effect the other way counts as inactive or inconclusive.

For `O=C(Nc1ccc(F)c(C(F)(F)F)c1)Nc1nnc(-c2ccncc2)s1`, the outcome in experiment [1] (setting [20]) was inactive. Further, the Potency entry in experiment [2], in experiment [3], in experiment [4], in [5], in experiment [6] and in experiment [7] was “inactive” each time. For the same compound, the Potency entry in experiment [8], in experiment [9], in experiment [10], in experiment [11], in [12] and in [13] was “inactive” each time. For the same compound, the Potency entry in [14] and in [15] was “inactive” in each case.
As to `CCCc1nc2c(C)cc(-c3nc4ccccc4n3C)cc2n1Cc1ccc(-c2ccccc2C(=O)O)cc1`, in experiment [1] (setting [20]), the compound was called inactive. The Potency entry in experiment [2], in [3], in experiment [4], in experiment [5], in [6] and in experiment [7] was “inactive” in each case. The Potency entry in experiment [8], in experiment [9], in [10], in [11], in experiment [12] and in [13] was “inactive” throughout. Further, the Potency entry in [14], in experiment [15] and in [16] was “inactive” each time.
For the compound `O=C1CCC(N2C(=O)c3ccccc3C2=O)C(=O)N1` (configuration not stated), the compound was called inactive in experiment [1] (setting [20]) and in experiment [19]. Further, the Potency result in experiment [2], in [3], in experiment [4], in experiment [5], in [6] and in experiment [7] was “inactive” each time. Further, the Potency result in experiment [8], in [9], in experiment [10], in [11], in [12] and in experiment [13] was “inactive” throughout. Moreover, the Potency result in experiment [14], in experiment [15] and in experiment [16] was “inactive” each time. Moreover, the activity, negative = cell killing in experiment [17] (setting [21]) is -4.2%; in experiment [17] (setting [22]), -2.61%; in experiment [17] (setting [23]), -6.31%; in experiment [17] (setting [24]), 3.21%. Besides, the max response in [18] is 1.73%.
With `Clc1cccc(Cl)c1NC1=NCCN1`, the result in experiment [1] (setting [20]) was inactive. The Potency result in [2], in experiment [3], in [4], in experiment [5], in experiment [6] and in experiment [7] was “inactive” each time. Further, the Potency entry in [8], in experiment [9], in experiment [10], in experiment [11], in [12] and in experiment [13] was “inactive” in each case. In addition, the Potency result in [14], in [15] and in [16] was “inactive” throughout. For the same compound, the activity, negative = cell killing is 5.06% in experiment [17] (setting [21]), -7.27% in [17] (setting [22]), -29.3% in [17] (setting [23]) and 0.125% in [17] (setting [24]).
For `CCN(CC)CCCC(C)Nc1nc(C)cc(Nc2ccc3nc(C)cc(N)c3c2)n1` (configuration not stated), the outcome in [1] (setting [20]) was inactive. In addition, the Potency result in experiment [2] and in [3] was “inactive” each time.
Take `CC(C)NCC(O)COc1ccc(COCCOC(C)C)cc1` (configuration not stated): in experiment [1] (setting [20]), the outcome was inactive. Also, the Potency result in experiment [2], in experiment [3], in experiment [4], in experiment [5], in experiment [6] and in experiment [7] was “inactive” each time. In addition, the Potency result in [8], in [9], in [10], in experiment [11], in [12] and in experiment [13] was “inactive” in each case. The Potency entry in experiment [14], in [15] and in experiment [16] was “inactive” in each case.
For `CC(C=CC1=C(C)CCCC1(C)C)=CC=CC(C)=CC(=O)O`, in experiment [1] (setting [20]), the compound was classed as inactive. In addition, the Potency result in experiment [2] and in experiment [3] was “inactive” in each case.
For the compound `CCn1cc(C(=O)O)c(=O)c2cc(F)c(N3CCNC(C)C3)c(F)c21` (configuration not stated), the result in [1] (setting [20]) was inactive. In addition, the Potency result in experiment [2], in experiment [3], in experiment [4], in experiment [5], in experiment [6] and in experiment [7] was “inactive” in each case. The Potency entry in [8], in [9], in [10], in [11], in [12] and in experiment [13] was “inactive” each time. Moreover, the Potency result in [14], in experiment [15] and in experiment [16] was “inactive” in each case. The activity, negative = cell killing was -18.8% and -6.47% in experiment [17] (setting [21]); -1.92% and -11.9% in experiment [17] (setting [22]); -14% and -29.8% in experiment [17] (setting [23]); -19.8% and -7.41% in [17] (setting [24]).
With `O=C(C=Cc1ccc(/C=C/C(=O)Nc2ccc(C3=NCCN3)cc2)cc1)Nc1ccc(C2=NCCN2)cc1`, the result in experiment [1] (setting [20]) was inactive. Also, the Potency entry in [2] and in experiment [3] was “inactive” in each case.
Regarding `CCCCNc1cc(C(=O)O)cc(S(N)(=O)=O)c1Oc1ccccc1`, the call in experiment [1] (setting [20]) was inactive. The Potency result in experiment [2], in experiment [3], in [4], in [5], in experiment [6] and in experiment [7] was “inactive” throughout. Also, the Potency entry in experiment [8], in [10], in [11], in [12], in experiment [13] and in experiment [14] was “inactive” each time. For the same compound, the Potency result in experiment [15] and in experiment [16] was “inactive” throughout. The activity, negative = cell killing in experiment [17] (at 21.2 µM (top of the series), tumour line D) was -6.33%; in experiment [17] (at 21.3 µM (top of the series), tumour line A) it was -23.2%.
In the case of `CN[C@@H](C)C(=O)N[C@H]1CCCC[C@H]2CC[C@@H](C(=O)N[C@@H](c3ccccc3)c3cn(CCCCc4ccc(CCCCn5cc([C@@H](NC(=O)[C@@H]6CC[C@@H]7CCCC[C@H](NC(=O)[C@H](C)NC)C(=O)N76)c6ccccc6)nn5)cc4)nn3)N2C1=O`, the outcome in experiment [1] (setting [20]) was inactive.
In the case of `O=C1CCCC2=C1C(c1[nH]ncc1Cl)N=C(Nc1nc3ccccc3o1)N2` (configuration not stated), the outcome in [1] (setting [20]) was inactive. Also, the Potency result in [2], in experiment [3], in [4], in [5], in experiment [6] and in experiment [7] was “inactive” throughout. In addition, the Potency result in experiment [8], in [9], in experiment [10], in experiment [11], in experiment [12] and in [13] was “inactive” throughout. Also, the Potency result in [14] and in experiment [15] was “inactive” each time.
In the case of `COc1ccc([C@@H]2CC(=O)c3c(O)cc(O[C@@H]4O[C@H](CO[C@@H]5O[C@@H](C)[C@H](O)[C@@H](O)[C@@H]5O)[C@@H](O)[C@H](O)[C@@H]4O)cc3O2)cc1O`, in experiment [1] (setting [20]), the result was inactive. The Potency entry in [2] and in experiment [3] was “inactive” in each case.
Take `CCN(CC)CCCC(C)Nc1ccnc2cc(Cl)ccc12` (configuration not stated): the call in [1] (at 9.27 µM (top of the series)) and in [1] (at 44.8 µM (top of the series)) was inactive. The Potency result in experiment [2], in [3], in [4], in [7], in experiment [8] and in experiment [9] was “inactive” each time. Also, the Potency entry in experiment [10], in experiment [12], in [13], in [14], in experiment [15] and in experiment [16] was “inactive” in each case. The activity change, negative = cytotoxicity in experiment [5] was -18.6% [at 11.6 µM]; in experiment [6], -9.21% [at 11.6 µM]. The Potency in [11] was 5.62 µM (active); in [17] (tumour line A), 15.8 µM (active). The activity, negative = cell killing in experiment [17] (setting [24]) is 3.03%.
In the case of `COc1ccc(CCN2CCN(CCCc3ccccc3)CC2)cc1OC`, the compound was called inactive in [1] (setting [20]). Also, the Potency entry in [2], in [3], in [4], in experiment [5], in [6] and in experiment [7] was “inactive” each time. The Potency result in [8], in experiment [9], in experiment [10], in experiment [11], in [12] and in [13] was “inactive” each time. For the same compound, in experiment [15], the Potency entry is “inactive”.
